From the supplement of paper PMC10849652
Of roughly 7,900 targets only a part is listed; those with a hit were picked by preference. About 0.6% of all pairs of compound and target were hits.

Tests used:
Experiment in all cases: log2 fold change, soluble protein after heating vs DMSO (PISA); higher = thermal stabilisation; K562 cells, 10 uM, 30 min; active = over 0.2 and 3.5 SD of the protein, either way, in both replicates (recomputed)
saracatinib = compound: CN1CCN(CCOc2cc(OC3CCOCC3)c3c(Nc4c(Cl)ccc5c4OCO5)ncnc3c2)CC1 [saracatinib]
How it was run: (§1)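 Aliquots of K562 cells (2×10^6 cells/mL) treated with 10 μM compound for 30 min were heated for 3 min over 48°C-58°C. After pooling and extraction in PBS with 0.5% NP-40 at 4°C, soluble protein from a 21,000xg, 90 min spin was quantified by TMTpro 16plex LC-MS/MS with channel sums equalised. Thermal stability is expressed against control samples, from duplicates, as a log2 fold change.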

sotrastaurin = compound: CN1CCN(c2nc(C3=C(c4c[nH]c5ccccc45)C(=O)NC3=O)c3ccccc3n2)CC1 [sotrastaurin]
How it was run: as §1

alvocidib = compound: CN1CC[C@H](c2c(O)cc(O)c3c(=O)cc(-c4ccccc4Cl)oc23)[C@H](O)C1 [alvocidib]
How it was run: as §1

Tubastatin A = compound: CN1CCc2c(c3ccccc3n2Cc2ccc(C(=O)NO)cc2)C1 [Tubastatin A]
How it was run: as §1

[1] = compound: CNC(=O)C1=CC=CC=C1NC2=NC(=NC=C2Cl)NC3=C(C=C(C=C3)N4CCOCC4)OC
How it was run: as §1

defactinib = compound: CNC(=O)c1ccc(Nc2ncc(C(F)(F)F)c(NCc3nccnc3N(C)S(C)(=O)=O)n2)cc1 [defactinib]
How it was run: as §1

rucaparib = compound: CNCc1ccc(-c2[nH]c3cc(F)cc4c3c2CCNC4=O)cc1 [rucaparib]
How it was run: as §1

[2] = compound: CNc1nc(-c2ccc3c(N)n[nH]c3c2)cc(N2C[C@@H](C(=O)NC3CCCCC3)CC[C@H]2C)n1
How it was run: as §1

encorafenib = compound: COC(=O)N[C@@H](C)CNc1nccc(-c2cn(C(C)C)nc2-c2cc(Cl)cc(NS(C)(=O)=O)c2F)n1 [encorafenib]
How it was run: as §1

[3] = compound: COC(=O)[C@H](CCSC)NC(=O)C1=C(C=C(C=C1)NC[C@H](CS)N)C2=CC=CC=C2
How it was run: as §1

Measured: log2 fold change

SRSF6 (UniProt Q13247)
inactive: saracatinib 0.032 | sotrastaurin 0.031 | alvocidib 0.054 | Tubastatin A 0.092 | [1] -0.331 | defactinib 0.032 | rucaparib 0.227 | [2] -0.113 | encorafenib 0.096 | [3] 0.018

SPR (UniProt P35270)
inactive: saracatinib 0.318 | sotrastaurin 0.052 | alvocidib 0.064 | Tubastatin A -0.014 | [1] -0.053 | defactinib 0.237 | rucaparib 0.043 | [2] 0.026 | encorafenib -0.065 | [3] -0.021

TMBIM6 isoform 2 (UniProt P55061)
Sequence of UniProt P55061 (P55061 whole entry, looked up): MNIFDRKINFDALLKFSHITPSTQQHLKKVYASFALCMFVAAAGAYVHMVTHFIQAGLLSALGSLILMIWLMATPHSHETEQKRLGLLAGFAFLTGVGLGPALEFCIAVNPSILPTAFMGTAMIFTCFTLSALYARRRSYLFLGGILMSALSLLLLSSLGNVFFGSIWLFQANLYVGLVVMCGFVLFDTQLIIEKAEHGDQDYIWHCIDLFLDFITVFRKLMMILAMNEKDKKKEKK
inactive: saracatinib 0.08 | sotrastaurin -0.029 | alvocidib -0.027 | Tubastatin A 0.062 | [1] -0.004 | defactinib -0.007 | rucaparib -0.065 | [2] -0.006 | encorafenib -0.005 | [3] 0.039

SLC25A36 (UniProt Q96CQ1)
inactive: saracatinib 0.233 | sotrastaurin -0.057 | alvocidib -0.018 | Tubastatin A -0.027 | [1] 0.013 | defactinib 0.011 | rucaparib 0.066 | [2] 0.016 | encorafenib -0.055 | [3] 0.162

SPPL2B (UniProt Q8TCT7)
Sequence of UniProt Q8TCT7 (Q8TCT7 whole entry, looked up): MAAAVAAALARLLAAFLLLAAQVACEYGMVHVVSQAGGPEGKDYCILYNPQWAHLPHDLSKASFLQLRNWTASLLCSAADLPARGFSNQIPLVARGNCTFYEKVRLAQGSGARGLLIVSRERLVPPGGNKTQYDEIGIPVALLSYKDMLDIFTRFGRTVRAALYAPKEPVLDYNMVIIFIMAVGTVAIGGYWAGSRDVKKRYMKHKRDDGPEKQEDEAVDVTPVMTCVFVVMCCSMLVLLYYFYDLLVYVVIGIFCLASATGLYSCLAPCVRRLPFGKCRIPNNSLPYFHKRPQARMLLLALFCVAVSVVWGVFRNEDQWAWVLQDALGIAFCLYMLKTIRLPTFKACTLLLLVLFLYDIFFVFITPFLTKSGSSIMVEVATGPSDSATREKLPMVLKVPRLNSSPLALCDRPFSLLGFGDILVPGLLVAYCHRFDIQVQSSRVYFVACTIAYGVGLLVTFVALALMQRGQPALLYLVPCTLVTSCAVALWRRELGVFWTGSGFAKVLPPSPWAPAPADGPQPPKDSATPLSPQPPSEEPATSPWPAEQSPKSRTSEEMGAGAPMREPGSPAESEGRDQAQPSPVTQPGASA
inactive: saracatinib -0.009 | sotrastaurin 0.074 | alvocidib -0.02 | Tubastatin A -0.031 | [1] 0.026 | defactinib -0.014 | rucaparib -0.036 | [2] -0.06 | encorafenib 0.029 | [3] 0.069

SYMPK (UniProt Q92797)
inactive: saracatinib -0.058 | sotrastaurin -0.205 | alvocidib -0.2 | Tubastatin A 0.258 | [1] 0.008 | defactinib -0.245 | rucaparib 0.09 | [2] 0.007 | encorafenib 0.079 | [3] -0.022

TCOF1 isoform 4 (UniProt Q13428)
Sequence of UniProt Q13428 (Q13428 whole entry, looked up): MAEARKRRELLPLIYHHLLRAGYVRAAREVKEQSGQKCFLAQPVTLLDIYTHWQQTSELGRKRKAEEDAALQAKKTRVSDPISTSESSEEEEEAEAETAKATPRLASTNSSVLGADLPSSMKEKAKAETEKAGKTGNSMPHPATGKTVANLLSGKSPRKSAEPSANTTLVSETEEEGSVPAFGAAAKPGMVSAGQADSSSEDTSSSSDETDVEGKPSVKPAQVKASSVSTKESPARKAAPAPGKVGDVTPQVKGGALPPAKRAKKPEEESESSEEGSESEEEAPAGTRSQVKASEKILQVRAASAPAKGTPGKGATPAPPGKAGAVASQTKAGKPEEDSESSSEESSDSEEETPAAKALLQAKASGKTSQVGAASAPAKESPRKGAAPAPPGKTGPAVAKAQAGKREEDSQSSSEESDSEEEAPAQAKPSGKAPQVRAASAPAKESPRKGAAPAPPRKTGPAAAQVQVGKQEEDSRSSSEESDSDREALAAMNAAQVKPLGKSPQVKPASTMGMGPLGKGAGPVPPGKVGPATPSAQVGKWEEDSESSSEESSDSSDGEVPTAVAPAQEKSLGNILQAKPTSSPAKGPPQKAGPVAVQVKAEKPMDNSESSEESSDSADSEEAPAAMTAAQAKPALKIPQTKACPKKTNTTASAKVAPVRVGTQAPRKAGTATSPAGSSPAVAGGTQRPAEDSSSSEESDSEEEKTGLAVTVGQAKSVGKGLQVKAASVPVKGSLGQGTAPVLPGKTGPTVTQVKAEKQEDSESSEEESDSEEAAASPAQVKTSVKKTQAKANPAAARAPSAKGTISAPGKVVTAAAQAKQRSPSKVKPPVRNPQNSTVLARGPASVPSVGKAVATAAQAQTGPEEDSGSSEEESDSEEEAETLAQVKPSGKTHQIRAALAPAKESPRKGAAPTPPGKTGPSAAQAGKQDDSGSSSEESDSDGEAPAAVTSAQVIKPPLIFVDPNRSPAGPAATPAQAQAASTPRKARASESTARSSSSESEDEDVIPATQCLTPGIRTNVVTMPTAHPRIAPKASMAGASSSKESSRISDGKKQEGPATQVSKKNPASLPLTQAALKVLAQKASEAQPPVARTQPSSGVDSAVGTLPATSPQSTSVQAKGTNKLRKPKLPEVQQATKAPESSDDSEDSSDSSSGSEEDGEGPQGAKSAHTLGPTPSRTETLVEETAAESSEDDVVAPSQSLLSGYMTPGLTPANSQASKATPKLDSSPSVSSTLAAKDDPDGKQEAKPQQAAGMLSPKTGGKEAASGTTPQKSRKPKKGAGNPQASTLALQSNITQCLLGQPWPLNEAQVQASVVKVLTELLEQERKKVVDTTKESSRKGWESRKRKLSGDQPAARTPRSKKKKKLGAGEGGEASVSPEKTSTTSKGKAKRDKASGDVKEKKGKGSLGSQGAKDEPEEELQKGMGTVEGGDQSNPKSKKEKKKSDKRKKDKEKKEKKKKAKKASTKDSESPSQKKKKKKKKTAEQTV
inactive: saracatinib 0.016 | sotrastaurin -0.064 | alvocidib 0.012 | Tubastatin A 0.013 | [1] -0.006 | defactinib -0.033 | rucaparib 0.02 | [2] -0.038 | encorafenib 0.002 | [3] 0.026

SUGP1 (UniProt Q8IWZ8)
inactive: saracatinib 0.012 | sotrastaurin -0.049 | alvocidib -0.129 | Tubastatin A 0.052 | [1] -0.043 | defactinib -0.124 | rucaparib -0.016 | [2] -0.074 | encorafenib -0.003 | [3] -0.02

TBC1D9B (UniProt Q66K14)
inactive: saracatinib -0.023 | sotrastaurin 0.077 | alvocidib -0.059 | Tubastatin A 0.063 | [1] -0.07 | defactinib -0.064 | rucaparib 0.009 | [2] -0.01 | encorafenib 0.065 | [3] 0.027

SLC25A39 (UniProt Q9BZJ4)
Sequence of UniProt Q9BZJ4 (Q9BZJ4 whole entry, looked up): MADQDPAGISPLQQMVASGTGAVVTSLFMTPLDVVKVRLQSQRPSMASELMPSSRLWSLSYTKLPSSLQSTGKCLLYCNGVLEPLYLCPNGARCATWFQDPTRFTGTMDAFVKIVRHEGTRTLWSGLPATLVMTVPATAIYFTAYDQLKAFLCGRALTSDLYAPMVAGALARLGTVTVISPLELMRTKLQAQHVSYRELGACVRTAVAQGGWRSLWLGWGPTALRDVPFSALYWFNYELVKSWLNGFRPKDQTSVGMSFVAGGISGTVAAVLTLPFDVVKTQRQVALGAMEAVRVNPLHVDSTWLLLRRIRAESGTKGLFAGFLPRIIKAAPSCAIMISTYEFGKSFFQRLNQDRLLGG
inactive: saracatinib 0.107 | sotrastaurin -0.076 | alvocidib 0.134 | Tubastatin A -0.18 | [1] -0.118 | defactinib -0.044 | rucaparib -0.01 | [2] 0.015 | encorafenib 0.005 | [3] 0.041

STK38 (UniProt Q15208)
Sequence of UniProt Q15208 (Q15208 whole entry, looked up): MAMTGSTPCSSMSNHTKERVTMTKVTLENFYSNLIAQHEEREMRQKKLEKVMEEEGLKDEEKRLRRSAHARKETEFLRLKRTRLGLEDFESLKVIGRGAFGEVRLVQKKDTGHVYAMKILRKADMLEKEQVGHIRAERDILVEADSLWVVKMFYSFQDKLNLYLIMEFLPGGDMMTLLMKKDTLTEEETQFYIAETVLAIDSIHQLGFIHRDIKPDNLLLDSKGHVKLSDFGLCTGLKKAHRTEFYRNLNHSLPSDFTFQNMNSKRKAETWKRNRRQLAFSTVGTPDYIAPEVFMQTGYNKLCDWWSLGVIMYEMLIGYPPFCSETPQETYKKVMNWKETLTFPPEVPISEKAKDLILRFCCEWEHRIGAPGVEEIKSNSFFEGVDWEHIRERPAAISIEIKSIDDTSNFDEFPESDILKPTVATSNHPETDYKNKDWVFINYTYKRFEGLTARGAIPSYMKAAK
inactive: saracatinib -0.02 | sotrastaurin -0.055 | alvocidib -0.12 | Tubastatin A -0.016 | [1] -0.073 | defactinib -0.127 | rucaparib 0.058 | [2] 0.005 | encorafenib 0.104 | [3] -0.064

TJP2 isoform 7 (UniProt Q9UDY2)
Sequence of UniProt Q9UDY2 (Q9UDY2 whole entry, looked up): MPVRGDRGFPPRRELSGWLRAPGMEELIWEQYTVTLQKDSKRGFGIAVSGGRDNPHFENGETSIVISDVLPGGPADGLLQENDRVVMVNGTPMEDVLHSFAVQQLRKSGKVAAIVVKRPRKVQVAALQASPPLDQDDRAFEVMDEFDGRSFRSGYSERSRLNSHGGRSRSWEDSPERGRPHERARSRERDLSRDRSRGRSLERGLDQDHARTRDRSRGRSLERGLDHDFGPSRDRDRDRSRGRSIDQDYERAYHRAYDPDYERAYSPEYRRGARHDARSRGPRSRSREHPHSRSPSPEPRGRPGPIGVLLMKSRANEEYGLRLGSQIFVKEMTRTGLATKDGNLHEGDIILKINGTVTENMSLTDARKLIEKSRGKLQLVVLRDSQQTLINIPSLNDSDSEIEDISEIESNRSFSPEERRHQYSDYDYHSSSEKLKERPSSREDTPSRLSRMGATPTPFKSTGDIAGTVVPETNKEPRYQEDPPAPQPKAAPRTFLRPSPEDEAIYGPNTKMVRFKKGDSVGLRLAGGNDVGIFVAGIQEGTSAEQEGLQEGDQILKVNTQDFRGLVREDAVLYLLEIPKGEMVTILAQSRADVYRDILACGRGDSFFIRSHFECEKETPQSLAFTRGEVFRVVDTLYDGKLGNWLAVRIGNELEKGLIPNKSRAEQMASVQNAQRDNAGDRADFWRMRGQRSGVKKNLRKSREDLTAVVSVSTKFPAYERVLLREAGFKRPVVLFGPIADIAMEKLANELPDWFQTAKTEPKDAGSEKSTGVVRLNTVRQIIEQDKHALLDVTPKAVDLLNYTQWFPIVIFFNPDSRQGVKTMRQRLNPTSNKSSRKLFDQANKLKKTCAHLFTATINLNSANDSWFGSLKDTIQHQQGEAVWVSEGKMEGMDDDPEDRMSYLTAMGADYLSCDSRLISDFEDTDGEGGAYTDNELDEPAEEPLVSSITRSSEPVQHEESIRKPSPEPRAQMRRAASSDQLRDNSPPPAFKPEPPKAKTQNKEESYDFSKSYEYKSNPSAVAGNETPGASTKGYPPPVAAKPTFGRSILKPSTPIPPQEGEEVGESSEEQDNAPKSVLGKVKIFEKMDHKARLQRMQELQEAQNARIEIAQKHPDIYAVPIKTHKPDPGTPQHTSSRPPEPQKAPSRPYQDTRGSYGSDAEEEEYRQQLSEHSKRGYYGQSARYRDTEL
inactive: saracatinib -0.074 | sotrastaurin -0.151 | alvocidib -0.067 | Tubastatin A 0.047 | [1] -0.06 | defactinib -0.211 | rucaparib 0.051 | [2] 0.054 | encorafenib 0.066 | [3] -0.097

TIMM10B (UniProt Q9Y5J6)
Sequence of UniProt Q9Y5J6 (Q9Y5J6 whole entry, looked up): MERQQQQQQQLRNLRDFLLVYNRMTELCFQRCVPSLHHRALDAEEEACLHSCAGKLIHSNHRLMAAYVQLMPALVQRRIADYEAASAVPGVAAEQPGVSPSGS
inactive: saracatinib -0.046 | sotrastaurin 0.074 | alvocidib -0.022 | Tubastatin A 0.109 | defactinib -0.074 | rucaparib 0.017 | [2] -0.106 | encorafenib -0.022 | [3] -0.117
active: [1] 0.484

SORT1 (UniProt Q99523)
inactive: saracatinib 0.038 | sotrastaurin 0.017 | alvocidib 0.012 | Tubastatin A -0.011 | [1] 0.017 | defactinib -0.033 | rucaparib 0 | [2] -0.027 | encorafenib -0.017 | [3] 0.014

SPINDOC (UniProt Q9BUA3)
Sequence of UniProt Q9BUA3 (Q9BUA3 whole entry, looked up): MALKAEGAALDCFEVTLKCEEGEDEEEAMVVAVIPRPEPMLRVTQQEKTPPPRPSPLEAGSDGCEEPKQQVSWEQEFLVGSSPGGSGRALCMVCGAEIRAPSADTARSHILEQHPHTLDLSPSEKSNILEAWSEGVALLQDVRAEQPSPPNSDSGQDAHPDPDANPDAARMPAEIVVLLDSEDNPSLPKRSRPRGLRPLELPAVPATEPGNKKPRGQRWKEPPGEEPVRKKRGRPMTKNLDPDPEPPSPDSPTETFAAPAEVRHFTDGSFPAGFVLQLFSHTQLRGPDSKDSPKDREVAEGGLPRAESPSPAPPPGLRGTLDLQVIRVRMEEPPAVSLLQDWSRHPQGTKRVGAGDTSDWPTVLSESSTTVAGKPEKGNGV
inactive: saracatinib 0.185 | sotrastaurin -0.23 | alvocidib 0.025 | Tubastatin A -0.121 | [1] -0.039 | defactinib 0.068 | rucaparib 0 | [2] -0.02 | encorafenib 0.057 | [3] 0.049
